The whole screen tested about 320,000 compounds, of which about 2,100 (0.66%) were called active. Roughly 53% stayed inconclusive and do not appear here. Calls come from the whole dose curve; as a rule, active = well fitted inhibition curve with a large enough effect in the signal ratio, with a control signal flat (not every such curve was filed as active); inconclusive = small, poorly fitted or top-dose-only effect, or effect the other way, or a change in a side signal; inactive = flat fitted curve, though single readings scatter; the % refers to the signal ratio. The list comes from a sample in which actives are over-represented; it also holds similar structures and randomly drawn compounds.
Potency is the fitted concentration of half-maximal effect.

A short description of the test: qHTS Assay for Lipid Storage Modulators in Drosophila S3 Cells.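 For cell number change: cells counted by Cell Tracker Red CMTPX staining in the red channel.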 Conditions: BODIPY lipid droplet fluorescence, 18-24 h, cells fed with added oleic acid; cell number change: measured here: cell count max response; series mostly up to 46.1 µM. In outline:
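Laser-scanning cytometry quantifies lipid droplet accumulation (500–530 nm total intensity; droplet/cell object ratio) in oleic acid-fed (400 uM added) Drosophila S3 cells treated with a concentration series. 20 uM Triacsin C defined 100% inhibition.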
For the compound `CCOC(=O)CNC(=O)N1CCCC(CNS(=O)(=O)c2cccs2)C1` (stereo not given), the Potency entry is “inactive” and the cell number change was 11.3%.

Consider `COc1ccc(S(=O)(=O)Nc2c(NC3CCCCC3)c3ccccc3oc2=O)cc1Cl`, for which the Potency entry is “inactive” and the cell number change was determined as -20.1%.

For the compound `COc1cc(C(=O)NCc2nnc(SCC(=O)N3CCCCC3)o2)cc(OC)c1OC`, the Potency was 18.4 µM (active) and the cell number change was 4.42%.

As for `COc1ccc(OCc2nc3ccc(S(=O)(=O)Nc4ccccc4Cl)cc3[nH]2)cc1`, the Potency entry was “inactive” and the cell number change is 18.1%.

With `O=C(NCc1cccnc1)Nc1cccc([N+](=O)[O-])c1`, the Potency result is “inactive” and the cell number change worked out at 6.23%.

`O=C(OCc1ccc(Cl)c(Cl)c1)c1ccc[nH]1`: the Potency result was “inactive” and the cell number change is 0.855%.

On to `O=C(Nc1ccccc1)Nc1n[nH]c2nnc(-c3ccccc3)c(-c3ccccc3)c12`, for which the Potency entry was “inactive” and the cell number change came to 9.52%.

Regarding `CCCc1nc(NCCO)c(C#N)c2c1CCCC2`, the Potency result is “inactive” and the cell number change is 7.48%.

Consider `CN1CCN(C(=O)c2ccc(COc3cc(Cl)ccc3Cl)o2)CC1`, for which the Potency result is “inactive” and the cell number change stood at 0.87%.

Regarding `COc1cc(Cl)nn(-c2ccccc2)c1=O`, the Potency result is “inactive” and the cell number change was 0.264%.

In the case of `COc1ccc(Nc2nc(Cl)nc(Nc3ccc(OC)cc3OC)n2)c(OC)c1`, the Potency result was “inactive” and the cell number change amounted to -11.9%.

In the case of `Cc1nn(-c2ccc(N3CCOCC3)nn2)c(C)c1CCC(=O)NCc1ccc(F)cc1`, the Potency result was “inactive” and the cell number change was 2.75%.

With `CCC(Sc1nc(C)cc(=O)[nH]1)C(=O)Nc1nc2c(s1)CCCC2` (stereo not given), the Potency was 14.6 µM (active) and the cell number change was -8.37%.

In the case of `Cc1ccc2occ(/C=N/NC(=O)c3ccccc3Br)c(=O)c2c1`, the Potency result is “inactive”.

In the case of `CN1/C(=C\C=N\NC(=O)c2ccc(O)cc2)C(C)(C)c2ccccc21`, the Potency was 2.31 µM (active) and the cell number change was -19.2%.

With `COc1ccc(S(=O)(=O)Nc2c(C)n(C)n(-c3ccccc3)c2=O)cc1Br`, the Potency result was “inactive” and the cell number change was -3.28%.

For the compound `COc1ccc(C(C)=O)cc1COC(=O)c1cc(C)oc1C`, the Potency entry was “inactive” and the cell number change was -12.2%.

With `COc1cc(C(=O)NCc2nnc(SCC(=O)Nc3cc(C)cc(C)c3)o2)cc(OC)c1OC`, the Potency result is “inactive” and the cell number change is 6.53%.

Regarding `CCN(CC)c1ccc(C=C2C(=O)OC(c3ccccc3)OC2=O)cc1` (stereo not given), the Potency result was “inactive” and the cell number change is 18.7%.

As for `CCOc1cc(/C=C2\SC(=S)N(N3CCOCC3)C2=O)ccc1O`, the Potency entry was “inactive” and the cell number change amounted to -15.1%.

Consider `COC(=O)c1c(NC(=O)CSc2nnc(C)c(=O)[nH]2)sc(C)c1C`, for which the Potency result was “inactive” and the cell number change stood at -15.8%.

Take `COc1ccc(OC)c(CN2CCN(C(=O)CNC(=O)c3ccc(C(C)(C)C)cc3)CC2)c1`: the Potency is 1.46 µM (active) and the cell number change is -27.4%.

`Cc1ccnc2nc(C(=O)Nc3nccs3)nn12`: the Potency result is “inactive” and the cell number change turned out to be -14.4%.

On to `CN1C(=O)/C(=C/c2ccccc2Cl)Sc2ccc(C(=O)NCc3cccnc3)cc21`, for which the Potency entry is “inactive” and the cell number change turned out to be -7.77%.

Take `Cc1cc(C)nc(N2CCCC(C(=O)NC3CC3)C2)n1` (stereo not given): the Potency result is “inactive” and the cell number change stood at 0.42%.

As to `CCOc1ccc(S(=O)(=O)N2CCC(C(=O)N3CCN(c4ccccc4)CC3)CC2)cc1`, the Potency result was “inactive” and the cell number change stood at -5.41%.

On to `CCC1Oc2ccccc2N(CC(=O)NC2CCCCC2)C1=O` (stereo not given), for which the Potency result is “inactive” and the cell number change came to 2.82%.

As for `O=C(/C=C/c1cccc([N+](=O)[O-])c1)Nc1ccc(NC(=O)c2cccs2)cc1`, the Potency entry is “inactive” and the cell number change is 5.37%.

On to `O=C(CN1CCN(S(=O)(=O)c2ccccc2)CC1)Nc1ccccc1C(=O)c1ccccc1`, for which the Potency result was “inactive” and the cell number change was found to be 4.18%.

Consider `COC(=O)COc1coc(CN2CCN(c3cccc(Cl)c3)CC2)cc1=O`, for which the Potency entry was “inactive” and the cell number change was 12.5%.

Take `O=C1c2ccccc2C(=O)N1Cc1ccccc1F`: the Potency is 29.1 µM (active) and the cell number change was 22.2%.

In the case of `O=C(CCCN1C(=O)/C(=C/c2cccs2)SC1=S)NNC(=O)c1ccncc1`, the Potency entry is “inactive” and the cell number change is 21%.

For `COc1ccc(N2CCN(CC(=O)Nc3cccc(S(=O)(=O)N4CCOCC4)c3)CC2)cc1`, the Potency was 16.4 µM (active) and the cell number change was -21.6%.

In the case of `COCCN(C(=O)c1ccccc1F)c1nnc(-c2ccc(OC)cc2)s1`, the Potency was 18.4 µM (active) and the cell number change was -15.3%.

As to `COc1ccc(NS(=O)(=O)c2ccc(C)c(C(=O)N3CC(C)OC(C)C3)c2)cc1` (stereo not given), the Potency entry is “inactive” and the cell number change is 23.9%.

Turning to `Cc1cnc(NC(=O)CCNC(=O)c2ccccc2Cl)s1`, the Potency entry is “inactive”.

On to `Cc1noc(C(=O)NCc2cccnc2)c1Cl`, for which the Potency entry was “inactive” and the cell number change was 3.97%.

As to `CCOC(=O)Nc1ccc2c(CN3CCN(S(=O)(=O)c4ccccc4)CC3)cc(=O)oc2c1`, the Potency entry was “inactive” and the cell number change amounted to 3.64%.

With `O=C(NCC1CCCN(C(=O)Cc2ccccc2Cl)C1)c1ccc(F)cc1` (stereo not given), the Potency entry is “inactive” and the cell number change was determined as 17.2%.

As to `Cc1nnnn1/C(=C\c1ccccc1)C(=O)OCC(=O)NC(C)(C)C`, the Potency is 4.11 µM (active) and the cell number change was -11.4%.

As for `Cc1cc(C(=O)OCC(=O)Nc2cccc(S(=O)(=O)N(C)C)c2)c2ccccc2n1`, the Potency result was “inactive” and the cell number change is -13.9%.

`CC(=O)c1ccccc1NC(=O)COC(=O)/C(=C/c1ccccc1)n1nnnc1C`: the Potency is 7.31 µM (active) and the cell number change is -27.9%.

For `CC(=O)c1ccccc1NC(=O)COC(=O)c1c(C)nn(-c2ccccc2)c1C`, the Potency entry was “inactive” and the cell number change was -19.3%.

On to `CN(C)S(=O)(=O)c1cccc(NC(=O)CSc2nnnn2-c2ccccc2)c1`, for which the Potency entry was “inactive” and the cell number change is -3.51%.

Turning to `NS(=O)(=O)c1cccc(NC(=O)COC(=O)C2(c3cccc(F)c3)CCCC2)c1`, the Potency result is “inactive” and the cell number change was -1.45%.

Take `CC(C)(C)NC(=O)COC(=O)C1c2ccccc2Oc2ccccc21`: the Potency result was “inactive” and the cell number change is -10.4%.

Source of the values: PubChem BioAssay AID2685 (National Center for Advancing Translational Sciences (NCATS), 2010).
